Measured values taken from PubChem BioAssay.

Biological target: Homeobox protein Hox-A13 (Mus musculus) (UniProt Q62424)
Test: disruptors of Hoxa13 oligonucleotide interaction – biochemical, fluorescence polarization, labeled oligonucleotide, primary screen (AID 1185)
Details: Hoxa13:DNA binding, 15 min, higher = more signal, called active from +8 up or from −8 down

Chain of Homeobox protein Hox-A13 (Mus musculus) (Q62424 whole entry, looked up): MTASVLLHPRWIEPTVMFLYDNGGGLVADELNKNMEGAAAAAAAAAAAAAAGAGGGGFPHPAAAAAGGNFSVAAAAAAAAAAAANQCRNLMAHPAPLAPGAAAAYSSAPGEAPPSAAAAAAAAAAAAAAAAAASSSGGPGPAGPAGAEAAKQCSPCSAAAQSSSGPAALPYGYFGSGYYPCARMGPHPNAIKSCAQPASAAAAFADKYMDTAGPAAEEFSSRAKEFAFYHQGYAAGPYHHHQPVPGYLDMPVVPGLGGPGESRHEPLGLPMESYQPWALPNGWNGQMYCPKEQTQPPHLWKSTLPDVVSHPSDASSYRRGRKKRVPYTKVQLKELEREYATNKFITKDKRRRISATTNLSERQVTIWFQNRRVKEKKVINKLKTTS

z-score, inactive:
O=C1[C@H]2[C@H]3[C@H](O)[C@H](O)CC(=NO[C@@H]4O[C@H](CO)[C@@H](O)[C@H](O)[C@H]4O)[C@@H]3CC[C@H]2C(=O)N1c1cccc(Oc2ccccc2)c1 -1.14, COc1ccc(O[C@H]2C=C[C@@H](c3ccccc3)O[C@@H]2CON=C2c3cc(OC)ccc3O[C@H](c3cccc(OC)c3)[C@H]2O)cc1 1.67, C=CC[C@@H]1C=C[C@H](ON=C(C)CCN2CCCCc3nc(C)c(C)cc32)[C@@H](CO)O1 -4.55, COc1ccc(-c2cnnc(CCCn3ccnc3-c3ccccc3)n2)cc1 -3.52, CCOC(=O)[C@H](CC(C)C)NC(=O)CCC1CC(OC(=O)NCc2ccc3c(c2)OCO3)CC2(CCCC(COC(=O)NCCOC)O2)O1 (stereo not given in full) -5.34, CCCCOC(OCCCC)C(O)CSc1ccc2ccccc2c1 (stereo not given) -3.85, CC(=O)OC[C@H]1O[C@H](CC=NO[C@H](C)c2cn([C@@H]3COC[C@H]3O)nn2)C=C[C@@H]1OC(C)=O 0.928, CO[C@@H]1COC(=O)[C@@H]2CCCN2C(=O)[C@@H](C)COC(=O)CCC[C@H]1C 0.694, COc1ccc(COC(=O)NN=C2C[C@@H](O)[C@@H](O)[C@@H]3[C@@H]4C(=O)N(C[C@@H]5CCCO5)C(=O)[C@@H]4CC[C@@H]23)cc1 0.903, CC(=O)OC[C@H]1O[C@H](CC=NOC(C)CN2CCCCc3nc(C)c(C)cc32)C=C[C@@H]1OC(C)=O (stereo not given in full) -3.74
